Test results reported in PubChem BioAssay (Tox21).
Records with an inconclusive call do not appear. Where a call stands in place of a potency, no number is given. Activity calls are given as the source filed them. The call rests on the fitted dose curve; in most records, active means well fitted inhibition curve with a large enough effect in the repeat runs; inconclusive means weak or mixed curves; inactive means flat fitted curve, though single readings scatter.

What follows are compounds tested against Voltage-gated inwardly rectifying potassium channel KCNH2 (Homo sapiens) (UniProt Q12809) (assay: Human Ether-a-go-go-Related Gene (hERG) channel small molecule antagonists: fluorescence cell-based qHTS assay (AID 1671200;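 further: hERG-expressing U2OS cells given a thallium stimulus after FluxOR II dye loading; nearly all actives have a fitted effect of over 50% in size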)). Details: hERG-U2OS cells, FluxOR thallium flux fluorescence; series mostly up to 76.8 µM.
Outline: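 In this thallium-flux screen, overnight-cultured U2OS cells bearing the channel are dye-loaded in darkness for an hour, rested 10 min at room temperature, and then monitored kinetically at 480/540 nm for two minutes post-stimulus.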

Voltage-gated inwardly rectifying potassium channel KCNH2 (Homo sapiens), sequence (Q12809 whole entry, looked up): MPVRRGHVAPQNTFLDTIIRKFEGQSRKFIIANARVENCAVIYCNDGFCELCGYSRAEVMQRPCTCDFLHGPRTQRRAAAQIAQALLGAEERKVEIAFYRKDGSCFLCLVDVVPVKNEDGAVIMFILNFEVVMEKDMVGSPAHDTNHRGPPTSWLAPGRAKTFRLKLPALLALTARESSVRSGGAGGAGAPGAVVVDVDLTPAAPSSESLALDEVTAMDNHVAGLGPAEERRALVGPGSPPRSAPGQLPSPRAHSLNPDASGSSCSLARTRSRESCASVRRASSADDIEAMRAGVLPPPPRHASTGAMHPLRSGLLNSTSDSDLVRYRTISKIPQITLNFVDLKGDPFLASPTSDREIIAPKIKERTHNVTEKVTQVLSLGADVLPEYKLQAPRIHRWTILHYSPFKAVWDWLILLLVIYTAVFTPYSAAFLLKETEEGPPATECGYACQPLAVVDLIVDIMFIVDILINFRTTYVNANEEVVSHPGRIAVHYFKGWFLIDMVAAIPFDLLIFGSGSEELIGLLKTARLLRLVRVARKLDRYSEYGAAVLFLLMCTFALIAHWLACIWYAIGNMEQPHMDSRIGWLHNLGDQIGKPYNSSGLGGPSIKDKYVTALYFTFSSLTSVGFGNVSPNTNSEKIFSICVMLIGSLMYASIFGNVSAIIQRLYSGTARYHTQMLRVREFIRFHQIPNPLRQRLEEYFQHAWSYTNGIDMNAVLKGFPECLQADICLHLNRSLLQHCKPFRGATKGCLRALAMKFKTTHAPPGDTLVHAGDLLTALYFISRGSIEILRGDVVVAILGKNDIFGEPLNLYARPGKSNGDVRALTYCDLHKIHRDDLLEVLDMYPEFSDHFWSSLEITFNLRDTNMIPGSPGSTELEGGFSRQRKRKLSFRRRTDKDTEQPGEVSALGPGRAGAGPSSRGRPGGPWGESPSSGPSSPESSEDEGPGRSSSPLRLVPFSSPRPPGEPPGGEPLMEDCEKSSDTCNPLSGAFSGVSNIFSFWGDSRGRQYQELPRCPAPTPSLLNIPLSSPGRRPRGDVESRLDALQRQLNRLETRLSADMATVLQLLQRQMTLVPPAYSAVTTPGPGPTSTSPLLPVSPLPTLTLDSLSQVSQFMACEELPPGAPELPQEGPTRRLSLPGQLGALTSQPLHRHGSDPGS

| Structure (SMILES) | Potency |
| --- | --- |
| C[C@H]1O[C@@H](O[C@H]2[C@@H](O)C[C@H](O[C@H]3[C@@H](O)C[C@H](O[C@H]4CC[C@@]5(C)[C@H](CC[C@@H]6[C@@H]5C[C@@H](O)[C@]5(C)[C@@H](C7=CC(=O)OC7)CC[C@]65O)C4)O[C@@H]3C)O[C@@H]2C)C[C@H](O)[C@@H]1O | inactive |
| O=C(O)CCCCCCC(=O)O | inactive |
| CCC(=O)OCCc1ccccc1 | inactive |
| CCCCCCCCCCCC(=O)N(CC)CC | inactive |
| CC1(C)COCN1 | inactive |
| CCCCCCS | inactive |
| C#CC(O)CCC (configuration not stated) | inactive |
| COc1ccc(C#N)cc1 | inactive |
| COc1nccnc1CC(C)C | inactive |
| C=CC/C=C/C/C=C/C/C=C/C | inactive |
| C1CC(COCC2CO2)CCC1COCC1CO1 (configuration not stated) | inactive |
| COC(=O)[C@]1(C)CCC[C@@]2(C)[C@H]1CC=C1C=C(C(C)C)CC[C@@H]12 | inactive |
| CCCCCCCCCCCCCOP(=O)(O)O | inactive |
| CCCCOC(=O)C(C)CC (configuration not stated) | inactive |
| CCc1cccc(CC)c1NC(=O)C(=O)O | inactive |
| C[Si](C)(C)Cl | inactive |
| CC1CNCC(C)O1 (configuration not stated) | inactive |
| COC(=O)CC(C)CCC=C(C)C (configuration not stated) | inactive |
| Oc1c(Br)cc(Br)c2cccnc12 | inactive |
| CC(C)=C1CC[C@@H](C)CC1=O | inactive |
| C=CC(=O)OCCOCC(CC)(COCCOC(=O)C=C)COCCOC(=O)C=C | inactive |
| COc1cccc(O)c1 | inactive |
| Cc1cccc(Br)c1 | inactive |
| CC(O)C#CC(C)O (configuration not stated) | inactive |
| Clc1nc2ccccc2s1 | inactive |
| C=CCCCCCCC=C | inactive |
| CC(=O)c1ccccc1N | inactive |
